These targets were tested with Cc1nc(Nc2ncc(C(=O)Nc3c(C)cccc3Cl)s2)cc(N2CCN(CCO)CC2)n1 [dasatinib] (assay: log2 fold change of tryptic peptide abundance, ligand vs vehicle (limited proteolysis) (log2 ratio); higher = more trypsin-susceptible (destabilized)). Conditions: ligand concentration: 5 uM; sample: K562 cleared lysate.

UniProt Q06203, sequence (Q06203 whole entry): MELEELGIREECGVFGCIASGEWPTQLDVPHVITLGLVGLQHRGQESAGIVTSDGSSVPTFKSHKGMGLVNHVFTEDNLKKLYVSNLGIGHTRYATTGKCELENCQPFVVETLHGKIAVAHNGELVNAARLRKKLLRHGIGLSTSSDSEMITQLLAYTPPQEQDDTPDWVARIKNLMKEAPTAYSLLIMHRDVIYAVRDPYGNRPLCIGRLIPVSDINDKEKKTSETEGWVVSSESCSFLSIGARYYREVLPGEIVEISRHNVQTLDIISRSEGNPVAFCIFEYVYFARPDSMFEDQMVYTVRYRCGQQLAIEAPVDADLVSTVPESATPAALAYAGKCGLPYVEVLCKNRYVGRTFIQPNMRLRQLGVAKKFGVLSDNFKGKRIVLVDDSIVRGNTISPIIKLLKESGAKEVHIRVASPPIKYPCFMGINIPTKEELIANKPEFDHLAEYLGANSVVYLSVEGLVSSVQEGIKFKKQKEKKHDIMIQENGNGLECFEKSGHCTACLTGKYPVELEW
UniProt O60674, sequence (O60674 whole entry): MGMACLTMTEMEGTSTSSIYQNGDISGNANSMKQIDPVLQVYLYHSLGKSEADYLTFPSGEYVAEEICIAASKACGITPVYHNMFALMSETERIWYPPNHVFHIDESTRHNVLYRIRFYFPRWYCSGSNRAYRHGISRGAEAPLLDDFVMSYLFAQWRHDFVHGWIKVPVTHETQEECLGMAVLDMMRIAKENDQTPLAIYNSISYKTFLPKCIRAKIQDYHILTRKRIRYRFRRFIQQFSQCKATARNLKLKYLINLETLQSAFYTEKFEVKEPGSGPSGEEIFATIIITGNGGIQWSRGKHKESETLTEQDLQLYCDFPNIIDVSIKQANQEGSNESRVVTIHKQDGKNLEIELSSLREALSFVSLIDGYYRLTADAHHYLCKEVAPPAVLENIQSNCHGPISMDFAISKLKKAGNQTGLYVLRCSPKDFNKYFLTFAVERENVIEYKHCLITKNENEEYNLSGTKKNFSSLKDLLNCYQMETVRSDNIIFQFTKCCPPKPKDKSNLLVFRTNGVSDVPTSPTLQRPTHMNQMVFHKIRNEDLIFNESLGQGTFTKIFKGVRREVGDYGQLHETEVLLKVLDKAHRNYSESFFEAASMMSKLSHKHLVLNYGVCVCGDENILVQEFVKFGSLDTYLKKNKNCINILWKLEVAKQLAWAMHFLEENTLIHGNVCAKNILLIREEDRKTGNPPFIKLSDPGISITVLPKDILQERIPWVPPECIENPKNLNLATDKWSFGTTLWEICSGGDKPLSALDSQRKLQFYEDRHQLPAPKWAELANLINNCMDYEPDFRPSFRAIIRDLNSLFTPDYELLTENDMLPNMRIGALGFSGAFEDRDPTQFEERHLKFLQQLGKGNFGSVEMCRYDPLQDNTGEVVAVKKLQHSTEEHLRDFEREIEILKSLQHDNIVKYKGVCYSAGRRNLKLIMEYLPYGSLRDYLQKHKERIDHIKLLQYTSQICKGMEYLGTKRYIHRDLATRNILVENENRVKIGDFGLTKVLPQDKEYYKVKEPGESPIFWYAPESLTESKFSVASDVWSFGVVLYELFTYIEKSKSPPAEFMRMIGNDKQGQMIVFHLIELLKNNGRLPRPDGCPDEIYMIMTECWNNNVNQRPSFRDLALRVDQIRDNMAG
UniProt P22830, sequence (P22830 whole entry): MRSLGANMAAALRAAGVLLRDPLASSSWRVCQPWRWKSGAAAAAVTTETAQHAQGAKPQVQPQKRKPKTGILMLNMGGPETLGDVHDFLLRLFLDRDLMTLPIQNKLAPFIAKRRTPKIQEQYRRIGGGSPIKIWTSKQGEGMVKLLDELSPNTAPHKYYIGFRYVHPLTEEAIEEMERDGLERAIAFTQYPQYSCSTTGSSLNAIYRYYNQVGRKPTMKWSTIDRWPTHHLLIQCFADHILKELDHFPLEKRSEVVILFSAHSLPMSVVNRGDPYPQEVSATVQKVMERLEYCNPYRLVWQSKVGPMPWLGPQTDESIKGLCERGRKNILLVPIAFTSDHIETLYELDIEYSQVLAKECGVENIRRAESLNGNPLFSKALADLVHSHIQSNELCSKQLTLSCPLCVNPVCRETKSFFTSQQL
UniProt P23458, sequence (P23458 whole entry): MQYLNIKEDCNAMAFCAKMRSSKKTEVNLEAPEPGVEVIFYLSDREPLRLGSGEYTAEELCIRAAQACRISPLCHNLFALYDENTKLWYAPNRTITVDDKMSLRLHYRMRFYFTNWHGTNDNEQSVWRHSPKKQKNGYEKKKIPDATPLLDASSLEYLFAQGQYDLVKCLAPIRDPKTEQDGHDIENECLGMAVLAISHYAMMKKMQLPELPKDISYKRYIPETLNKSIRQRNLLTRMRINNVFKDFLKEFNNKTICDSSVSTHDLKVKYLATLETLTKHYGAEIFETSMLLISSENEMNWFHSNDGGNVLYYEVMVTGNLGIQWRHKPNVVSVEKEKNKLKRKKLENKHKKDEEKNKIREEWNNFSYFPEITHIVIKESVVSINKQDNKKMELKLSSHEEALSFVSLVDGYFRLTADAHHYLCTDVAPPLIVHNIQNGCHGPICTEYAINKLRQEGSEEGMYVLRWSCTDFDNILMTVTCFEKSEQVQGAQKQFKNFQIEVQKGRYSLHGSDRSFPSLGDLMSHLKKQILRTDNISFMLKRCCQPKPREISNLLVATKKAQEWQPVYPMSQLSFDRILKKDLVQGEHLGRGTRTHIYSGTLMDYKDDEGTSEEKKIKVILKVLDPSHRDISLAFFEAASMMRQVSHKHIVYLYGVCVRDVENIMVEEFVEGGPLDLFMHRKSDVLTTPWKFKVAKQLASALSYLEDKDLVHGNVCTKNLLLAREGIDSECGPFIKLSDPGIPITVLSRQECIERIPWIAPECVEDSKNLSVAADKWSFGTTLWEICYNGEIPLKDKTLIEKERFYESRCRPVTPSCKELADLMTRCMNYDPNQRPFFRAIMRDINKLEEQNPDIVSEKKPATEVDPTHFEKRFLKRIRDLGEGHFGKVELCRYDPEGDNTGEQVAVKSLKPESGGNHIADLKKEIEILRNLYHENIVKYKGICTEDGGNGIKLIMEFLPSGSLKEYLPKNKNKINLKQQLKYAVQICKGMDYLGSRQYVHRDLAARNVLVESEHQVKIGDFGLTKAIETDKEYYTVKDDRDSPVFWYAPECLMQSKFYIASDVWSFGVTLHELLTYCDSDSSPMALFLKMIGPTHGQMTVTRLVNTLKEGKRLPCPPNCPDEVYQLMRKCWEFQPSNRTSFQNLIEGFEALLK
UniProt Q13043, sequence (Q13043 whole entry): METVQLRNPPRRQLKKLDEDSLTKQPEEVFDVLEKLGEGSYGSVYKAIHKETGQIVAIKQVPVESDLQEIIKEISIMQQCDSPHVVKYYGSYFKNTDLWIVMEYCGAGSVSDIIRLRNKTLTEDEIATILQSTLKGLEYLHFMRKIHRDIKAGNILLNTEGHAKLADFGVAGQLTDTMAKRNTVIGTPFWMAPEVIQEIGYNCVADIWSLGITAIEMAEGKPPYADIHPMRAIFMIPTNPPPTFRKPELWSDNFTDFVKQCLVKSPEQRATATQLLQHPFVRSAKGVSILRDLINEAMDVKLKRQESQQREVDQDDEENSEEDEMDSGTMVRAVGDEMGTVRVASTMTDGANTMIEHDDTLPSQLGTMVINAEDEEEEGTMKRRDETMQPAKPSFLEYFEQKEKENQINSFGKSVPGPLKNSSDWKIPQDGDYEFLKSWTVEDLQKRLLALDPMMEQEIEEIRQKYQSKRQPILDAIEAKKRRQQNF
UniProt P42680, sequence (P42680 whole entry): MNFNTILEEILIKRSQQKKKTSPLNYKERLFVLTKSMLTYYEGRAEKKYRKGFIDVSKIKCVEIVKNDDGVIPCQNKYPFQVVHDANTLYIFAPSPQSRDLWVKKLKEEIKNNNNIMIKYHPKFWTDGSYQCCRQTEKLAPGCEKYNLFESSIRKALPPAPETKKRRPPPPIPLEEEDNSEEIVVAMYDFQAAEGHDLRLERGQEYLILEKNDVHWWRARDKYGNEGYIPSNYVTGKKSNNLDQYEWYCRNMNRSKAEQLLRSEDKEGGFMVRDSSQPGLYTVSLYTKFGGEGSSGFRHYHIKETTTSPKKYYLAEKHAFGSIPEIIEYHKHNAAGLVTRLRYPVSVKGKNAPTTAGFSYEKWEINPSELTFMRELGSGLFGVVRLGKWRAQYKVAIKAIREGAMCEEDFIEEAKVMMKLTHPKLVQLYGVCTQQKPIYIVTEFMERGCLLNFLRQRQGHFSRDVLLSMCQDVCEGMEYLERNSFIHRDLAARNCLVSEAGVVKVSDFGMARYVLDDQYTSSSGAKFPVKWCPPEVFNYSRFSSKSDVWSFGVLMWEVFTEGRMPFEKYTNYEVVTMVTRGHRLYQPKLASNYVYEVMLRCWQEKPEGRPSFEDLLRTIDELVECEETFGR
UniProt Q6PHR2, sequence (Q6PHR2 whole entry): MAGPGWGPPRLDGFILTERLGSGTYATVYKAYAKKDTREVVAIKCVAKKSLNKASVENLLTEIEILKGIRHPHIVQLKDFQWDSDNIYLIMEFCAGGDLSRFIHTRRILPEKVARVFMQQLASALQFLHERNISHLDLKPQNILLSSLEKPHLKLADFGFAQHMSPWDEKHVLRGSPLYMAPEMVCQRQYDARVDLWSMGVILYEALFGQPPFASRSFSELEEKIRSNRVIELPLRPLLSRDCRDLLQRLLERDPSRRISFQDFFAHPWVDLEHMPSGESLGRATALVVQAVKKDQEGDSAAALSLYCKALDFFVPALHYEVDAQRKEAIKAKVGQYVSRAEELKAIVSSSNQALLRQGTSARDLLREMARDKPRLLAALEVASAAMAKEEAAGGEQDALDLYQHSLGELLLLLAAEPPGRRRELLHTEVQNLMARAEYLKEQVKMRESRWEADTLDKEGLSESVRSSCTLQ

“AASDHPPT (peptide sequence: IGQFVFAR, peptide start residue: 48) (UniProt Q9NRN7)” and “UniProt Q13043 (peptide sequence: ATATQLLQHPFVR, peptide start residue: 270)” are within 0.2 log units of each other in log2 fold change: -0.547 for the first, -0.627 for the second.

Compared with “Jak2 (peptide sequence: VLPQDKEYYK, peptide start residue: 1000) (UniProt O60674)”, “FECH (peptide sequence: LFLDRDLMTLPIQNK, peptide start residue: 92) (UniProt P22830)” is higher in log2 fold change: -0.993 for the first, -0.278 for the second.

Compared with “JAK1 (peptide sequence: NVLVESEHQVK, peptide start residue: 1008) (UniProt P23458)”, “ABHD4 (peptide sequence: VAGPWGPGLVQR, peptide start residue: 209) (UniProt Q8TB40)” is higher in log2 fold change: -1.51 for the first, 0.933 for the second.

“ULK3 (peptide sequence: VIELPLRPLLSR, peptide start residue: 230) (UniProt Q6PHR2)” and “PYGL (peptide sequence: NLAENISR, peptide start residue: 271) (UniProt P06737)” are within 0.2 log units of each other in log2 fold change: -0.336 for the first, -0.422 for the second.

Going from “PPAT (peptide sequence: TFIQPNMR, peptide start residue: 356) (UniProt Q06203)” to “TEC (peptide sequence: GCLLNFLR, peptide start residue: 448) (UniProt P42680)”, the log2 fold change falls from -0.503 to -2.98.

Target “UniProt P46781 (peptide sequence: ELLTLDEKDPRR, peptide start residue: 59)” has a log2 fold change of -0.304.

From the supplement of paper PMC12819154, “High-throughput peptide-centric local stability assay extends protein–ligand identification to membrane proteins, tissues and bacteria” (Nature Structural & Molecular Biology, 2025)
